# According to ChEMBL document CHEMBL1961873, “Compounds: GSK PKIS; Assays: Nanosyn kinase panel” (2012):
# Biological target: T1, Serine/threonine-protein kinase D3 (Homo sapiens) (UniProt O94806)
# T1 sequence (whole entry): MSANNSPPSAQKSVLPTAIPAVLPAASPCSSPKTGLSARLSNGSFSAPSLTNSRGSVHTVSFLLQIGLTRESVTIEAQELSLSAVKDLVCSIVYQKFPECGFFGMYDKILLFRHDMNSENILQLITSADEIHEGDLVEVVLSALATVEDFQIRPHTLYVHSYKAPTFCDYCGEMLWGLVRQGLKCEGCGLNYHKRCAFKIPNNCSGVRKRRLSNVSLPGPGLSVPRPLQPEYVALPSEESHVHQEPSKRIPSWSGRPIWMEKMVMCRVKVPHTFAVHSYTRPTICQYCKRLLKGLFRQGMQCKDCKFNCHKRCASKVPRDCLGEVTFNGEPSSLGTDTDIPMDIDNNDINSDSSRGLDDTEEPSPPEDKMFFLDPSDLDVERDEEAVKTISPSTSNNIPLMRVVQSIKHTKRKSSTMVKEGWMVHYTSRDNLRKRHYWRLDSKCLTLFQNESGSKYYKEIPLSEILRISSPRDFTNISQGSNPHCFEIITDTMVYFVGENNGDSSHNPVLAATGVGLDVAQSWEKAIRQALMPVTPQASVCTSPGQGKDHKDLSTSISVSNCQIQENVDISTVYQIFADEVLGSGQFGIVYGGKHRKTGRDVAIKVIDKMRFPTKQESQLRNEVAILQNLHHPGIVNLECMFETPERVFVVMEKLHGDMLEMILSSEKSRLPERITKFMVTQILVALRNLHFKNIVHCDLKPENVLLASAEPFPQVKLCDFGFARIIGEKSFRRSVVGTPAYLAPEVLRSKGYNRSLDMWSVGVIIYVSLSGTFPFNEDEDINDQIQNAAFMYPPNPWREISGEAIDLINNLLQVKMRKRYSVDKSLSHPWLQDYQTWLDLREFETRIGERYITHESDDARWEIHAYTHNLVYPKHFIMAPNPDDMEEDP
# Conditions: at 1 µM
# 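Note: values are mean inhibition figures against PRKD3.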
row,SMILES,inhibition
1,Cc1ccc(O)cc1Nc1ccnc2cc(-c3ccccn3)ccc12,18.9%
2,COC(=O)c1sc(-n2cnc3cc(OC)c(OC)cc32)cc1OCc1ccccc1C(F)(F)F,5.73%
3,COc1cc2ncn(-c3cc(OCc4ccccc4C(F)(F)F)c(C(=O)N(C)C)s3)c2cc1OC,-0.01%
4,CC(C)COC(=O)c1ccc2c(c1)/C(=C/Nc1ccc(S(N)(=O)=O)cc1)C(=O)N2,46.3%
5,CCc1nn2ncccc2c1-c1ccnc(NC2CC2)n1,2.57%
6,CC(=O)Nc1cccc(C#Cc2cncnc2Nc2ccc(OCc3cccc(F)c3)c(Cl)c2)c1,2.46%
7,CCn1cc(-c2ccnc3[nH]ccc23)c(-c2cccc(NC(=O)Nc3ccc(OCc4ccccc4)cc3)c2)n1,4.36%
8,COc1ccc(-c2nn3ncccc3c2-c2ccnc(Nc3ccc4c(c3)OCCO4)n2)cc1,8.59%
9,COC(=O)Nc1nc2ccc(S(=O)(=O)c3ccc(NC(=O)Nc4cc(C(F)(F)F)ccc4F)cc3)cc2[nH]1,5.1%
10,Cc1ccc2c(-c3ccnc(Nc4ccccc4)n3)c(-c3ccc(F)cc3)nn2n1,80.7%
11,COc1cccc(-n2ncc3c(N/N=C/c4ccc(F)cc4)ncnc32)c1,4.06%
12,CCn1c(-c2nonc2N)nc2c(C#CC(C)(C)O)ncc(OC3CCNCC3)c21,14.2%
13,Nc1ncc(-c2cccc(S(N)(=O)=O)c2)c2scc(-c3ccc(F)c(Cl)c3)c12,33.1%
14,O=C(Nc1n[nH]c2cc(-c3ccc(F)cc3)ccc12)C1CC1,5.25%
15,[O-][S+]1CCN(Cc2ccc(-c3ccc4ncnc(Nc5ccc(OCc6cccc(F)c6)c(Cl)c5)c4c3)o2)CC1,6.53%
16,Fc1cccc(COc2ccc(Nc3ncnc4sc(-c5ccco5)cc34)cc2Cl)c1,4.41%
17,NS(=O)(=O)c1ccc(Nc2ncc(-c3ccccc3)o2)cc1,5.97%

row,SMILES,inhibition
1,CCNC(=O)O[C@H]1CN[C@H](C#Cc2cc3ncnc(Nc4ccc(OCc5cccc(F)c5)c(Cl)c4)c3s2)C1,3.78%
2,CCN(CC)S(=O)(=O)c1ccc(OC)c(Nc2ncc(-c3ccccc3)o2)c1,0.06%
3,COc1ccc(-c2oc3ncnc(N)c3c2-c2ccc(NC(=O)Nc3cc(C(F)(F)F)ccc3F)cc2)cc1,2.96%
4,CNC(=O)c1cc(-c2ccc(F)cc2)cc(-c2ccc(S(=O)(=O)N3CCCC3)cc2)c1N,3.34%
5,CCn1c(-c2nonc2N)nc2ccccc21,3.93%
6,CCn1c(-c2nonc2N)nc2c(C#CC(C)(C)O)nc(OC[C@H](N)c3ccccc3)cc21,28.6%
7,CCn1c(-c2nonc2N)nc2cnc(Oc3cccc(NC(=O)c4ccc(N(C)C)cc4)c3)cc21,2.97%
8,COc1ccc(CNC(=O)c2ccc(-c3cc(-c4nnc(C)o4)ccc3C)cc2)cc1,0.26%
9,Clc1ccc(-c2nn3ncccc3c2-c2ccnc(Nc3ccccc3)n2)cc1,4.14%
10,COc1cc(/C=N/Nc2ncnc3[nH]ncc23)ccc1O,3.16%
11,CCOc1ccc2c(-c3ccnc(Nc4cccc(C(F)(F)F)c4)n3)cnn2n1,3.58%
12,NS(=O)(=O)c1ccc(N/N=C2\C(=O)Nc3ccc4ncccc4c32)cc1,51.4%
13,O=C(O[C@H]1CN[C@H](C#Cc2cc3ncnc(Nc4ccc(Cc5ccccc5)cc4)c3s2)C1)N1CCOCC1,1.5%
14,FC(F)(F)c1cccc(-c2nn3ncccc3c2-c2ccnc(Nc3ccc4c(c3)OCCO4)n2)c1,47.2%
15,c1cc(-c2cnn3nc(N4CCOCC4)ccc23)nc(NC2CC2)n1,49.9%
16,COc1ccc(-c2cc3c(N)ncnc3o2)cc1,-1.37%
